These results are taken from PubChem BioAssay (NCATS).

Records with an inconclusive call do not appear. The source made the active and inactive calls. Calls follow the shape of the dose curve; as a rule, active = well fitted inhibition curve with a large enough effect; inconclusive = small, poorly fitted or top-dose-only effect; inactive = flat fitted curve, though single readings scatter.

The test system of test [1] is CP185. In words: qHTS profiling for inhibitors of Plasmodium falciparum proliferation (AID 504749). Also: nearly all actives have a fitted effect of over 60% in size. The conditions noted are these: P. falciparum in erythrocytes, SYBR Green DNA, 72 h; series mostly up to 12.8 µM. An outline of the steps:
(§1)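 SYBR Green fluorescence of parasite DNA, read after lysis and overnight dark incubation, measured growth over 72 h in erythrocyte culture at 0.3% parasitemia and 2.5% hematocrit. Data normalised to DMSO and 0.29 uM artemisinin, with plate-drift correction.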

Test [2] relates to CP194. The description is as above. As to conditions: P. falciparum in erythrocytes, SYBR Green DNA, 72 h; series mostly up to 12.8 µM. An outline of the steps: as §1
Test [3] has as its system CP201. Described as above. The conditions noted are these: P. falciparum in erythrocytes, SYBR Green DNA, 72 h; series mostly up to 12.8 µM. An outline of the steps:
as §1

The test system of test [4] is CP203. The test is described as above. The conditions noted are these: P. falciparum in erythrocytes, SYBR Green DNA, 72 h; series mostly up to 12.8 µM. An outline of the steps:
as §1

The subject of test [5] is CP237. The description is as above. As to conditions: P. falciparum in erythrocytes, SYBR Green DNA, 72 h; series mostly up to 12.8 µM. An outline of the steps:
as §1

The subject of test [6] is CP265. The description is as above. The conditions noted are these: P. falciparum in erythrocytes, SYBR Green DNA, 72 h; series mostly up to 12.8 µM. An outline of the steps: as §1
Test [7] has as its system CP268. The test is described as above. The conditions noted are these: P. falciparum in erythrocytes, SYBR Green DNA, 72 h; series mostly up to 12.8 µM. An outline of the steps:
as §1

Test [8] has as its system CP286. Described as above. The conditions noted are these: P. falciparum in erythrocytes, SYBR Green DNA, 72 h; series mostly up to 12.8 µM. An outline of the steps:
as §1

The test system of test [9] is CP291. The test is described as above. The conditions noted are these: P. falciparum in erythrocytes, SYBR Green DNA, 72 h; series mostly up to 12.8 µM. An outline of the steps:
as §1

Test [10] concerns DIV14. The test is described as above. As to conditions: P. falciparum in erythrocytes, SYBR Green DNA, 72 h; series mostly up to 12.8 µM. An outline of the steps:
as §1

Test [11] relates to DIV17. The description is as above. As to conditions: P. falciparum in erythrocytes, SYBR Green DNA, 72 h; series mostly up to 12.8 µM. An outline of the steps: as §1
In test [12] the test system is DIV30. The test is described as above. As to conditions: P. falciparum in erythrocytes, SYBR Green DNA, 72 h; series mostly up to 12.8 µM. An outline of the steps: as §1
Test [13] has as its system Dd2. The test is described as above. As to conditions: P. falciparum in erythrocytes, SYBR Green DNA, 72 h; series mostly up to 12.8 µM. An outline of the steps:
as §1

For test [14], the system named is HB3. Described as above. As to conditions: P. falciparum in erythrocytes, SYBR Green DNA, 72 h; series mostly up to 12.8 µM. An outline of the steps: as §1
For test [15], the system named is ICS. Described as above. The conditions noted are these: P. falciparum in erythrocytes, SYBR Green DNA, 72 h; series mostly up to 12.8 µM. An outline of the steps:
as §1

Test [16] has as its system P93_24. The description is as above. The conditions noted are these: P. falciparum in erythrocytes, SYBR Green DNA, 72 h; series mostly up to 12.8 µM. An outline of the steps: as §1
For test [17], the system named is PAD. The description is as above. As to conditions: P. falciparum in erythrocytes, SYBR Green DNA, 72 h; series mostly up to 12.8 µM. An outline of the steps: as §1
The test system of test [18] is TAB113. The description is as above. As to conditions: P. falciparum in erythrocytes, SYBR Green DNA, 72 h; series mostly up to 12.8 µM. An outline of the steps: as §1
Test [19] concerns CP325. The test is described as above. As to conditions: P. falciparum in erythrocytes, SYBR Green DNA, 72 h; series mostly up to 12.8 µM. An outline of the steps: as §1
For test [20], the target named is Luciferin 4-monooxygenase (Photinus pyralis) (UniProt P08659). In words: Biochemical firefly luciferase enzyme assay for NPC (AID 624030). Also: nearly all actives have a fitted effect of over 70% in size. An outline of the steps:
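Direct inhibition of firefly luciferase enzyme (10 nM final, 50 mM Tris Acetate) assessed by luminescence within 5 minutes. Percent activity scaled between DMSO and PTC124 positive control, with concentration-effect curves classified by fit quality and response.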
Potency is read from the fitted curve at half-maximal effect.

Luciferin 4-monooxygenase (Photinus pyralis), sequence (P08659 whole entry, looked up): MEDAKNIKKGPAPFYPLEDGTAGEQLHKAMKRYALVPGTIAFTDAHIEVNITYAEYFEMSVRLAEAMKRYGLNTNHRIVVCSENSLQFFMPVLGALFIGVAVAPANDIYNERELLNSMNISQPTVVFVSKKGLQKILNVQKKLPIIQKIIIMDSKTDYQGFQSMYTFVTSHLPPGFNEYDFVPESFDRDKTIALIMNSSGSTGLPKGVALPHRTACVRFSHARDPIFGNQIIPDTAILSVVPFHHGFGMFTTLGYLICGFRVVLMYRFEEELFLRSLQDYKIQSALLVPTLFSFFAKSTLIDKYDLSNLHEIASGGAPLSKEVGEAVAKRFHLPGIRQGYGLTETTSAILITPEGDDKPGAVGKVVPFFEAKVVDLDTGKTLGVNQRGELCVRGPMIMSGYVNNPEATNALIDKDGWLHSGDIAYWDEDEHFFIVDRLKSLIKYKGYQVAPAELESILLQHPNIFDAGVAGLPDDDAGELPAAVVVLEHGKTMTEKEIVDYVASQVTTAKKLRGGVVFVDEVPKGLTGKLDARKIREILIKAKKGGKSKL

On to `C[C@@H]1Cc2ccccc2N1NC(=O)c1ccc(Cl)c(S(N)=O)c1` (some centres not stated), for which the Potency result in [1], in test [2], in test [3], in [4], in test [5] and in test [6] was “inactive” in each case. For the same compound, the Potency entry in test [7], in test [8], in test [9], in test [10], in [11] and in test [12] was “inactive” each time. Also, the Potency entry in test [13], in [14], in test [15], in test [16], in test [17] and in test [18] was “inactive” in each case.

Regarding `CCC(=O)O[C@@]1(C(=O)SCF)[C@@H](C)C[C@H]2[C@@H]3C[C@@H](F)C4=CC(=O)C=C[C@@]4(C)[C@]3(F)[C@@H](O)C[C@]21C`, the Potency entry in test [2], in [3], in [4], in test [7], in test [8] and in test [9] was “inactive” throughout. Also, the Potency result in test [19] was “inactive”. Besides, the Potency in test [15] is 2.51 µM (active); in [16], 3.55 µM (active).

Regarding `C[C@@]12CC[C@H]3[C@@H](CCC4=CC(=O)CC[C@]43C)[C@H]1CC[C@H]2C(=O)CO`, the Potency entry in test [20], in [1], in test [2], in test [3], in test [5] and in test [6] was “inactive” in each case. Also, the Potency result in test [7], in [8], in [9], in [19], in test [11] and in [12] was “inactive” each time. Moreover, the Potency entry in test [13], in test [14] and in test [16] was “inactive” in each case. In addition, the Potency in [15] was 3.55 µM (active).

As for `NC(=O)c1ccc[n+]([C@@H]2O[C@H](COP(=O)([O-])OP(=O)(O)OC[C@H]3O[C@@H](n4cnc5c(N)ncnc54)[C@@H](O)[C@@H]3O)[C@@H](O)[C@@H]2O)c1`, the Potency result in test [20], in test [1], in [2], in [3], in test [4] and in test [5] was “inactive” throughout. Moreover, the Potency result in test [6], in test [7], in [8], in test [9], in test [19] and in test [10] was “inactive” each time. For the same compound, the Potency result in [11], in test [12], in test [13], in test [14], in test [15] and in test [16] was “inactive” each time. Further, the Potency result in test [17] and in test [18] was “inactive” throughout.

Take `NC(=O)c1cc[n+](CC2=C(C(=O)[O-])N3C(=O)[C@@H](NC(=O)Cc4cccs4)[C@@H]3SC2)cc1`: the Potency entry in [20], in [1], in [2], in test [3], in [5] and in test [6] was “inactive” each time. In addition, the Potency result in test [7], in test [8], in test [19], in test [10], in test [11] and in test [12] was “inactive” each time. Also, the Potency entry in test [13], in [14], in test [15], in test [16], in test [17] and in test [18] was “inactive” each time.

In the case of `COCC(=O)Nc1c(I)c(C(=O)NC[C@@H](O)CO)c(I)c(C(=O)N(C)C[C@@H](O)CO)c1I`, the Potency result in test [20], in [1], in test [2], in test [3], in test [4] and in [5] was “inactive” in each case. Also, the Potency entry in test [6], in test [7], in test [8], in [9], in test [19] and in test [10] was “inactive” each time. Also, the Potency entry in test [11], in test [12], in [13], in test [14], in test [15] and in [16] was “inactive” each time. Also, the Potency entry in test [17] and in test [18] was “inactive” each time.

With `Clc1ccc([C@H](Cn2ccnc2)OCc2csc3c(Cl)cccc23)c(Cl)c1`, the Potency result in test [20] and in [7] was “inactive” throughout. Moreover, the Potency in test [4] is 5.73 µM (active); in test [5], 3.16 µM (active); in test [10], 5.1 µM (active); in test [11], 7.21 µM (active); in [12] it was 5.1 µM (active); in test [13], 3.55 µM (active). The results for the Potency in test [15], in [16] and in test [17] were 2 µM (active), 2 µM (active) and 3.55 µM (active), respectively.

Regarding `O=C(O)[C@@H](O)[C@@H](O)[C@@H](O)[C@@H](O)C(=O)O` (tested in a mixture with another compound), the Potency result in [20] is “inactive”.

With `CCC[C@@H]1O[C@@H]2C[C@@H]3[C@H]4CCC5=CC(=O)C=C[C@@]5(C)[C@H]4[C@H](O)C[C@@]3(C)[C@@]2(C(=O)CO)O1`, the Potency entry in test [20] and in test [7] was “inactive” each time. Further, the Potency in test [10] is 9.53 µM (active); in test [13], 12.6 µM (active); in [15], 6.31 µM (active); in [16], 8.91 µM (active).

Take `CC(=O)C[C@H](c1ccc([N+](=O)[O-])cc1)c1c(O)c2ccccc2oc1=O`: the Potency entry in test [20], in test [1], in [2], in test [3], in [4] and in [5] was “inactive” each time. Moreover, the Potency result in [6], in test [7], in test [8], in [9], in [19] and in [10] was “inactive” each time. The Potency entry in test [11], in [12], in test [13], in test [14], in [15] and in [16] was “inactive” in each case. Moreover, the Potency result in [17] and in [18] was “inactive” in each case.

On to `C[C@@H](C(=O)O)c1ccc(C(=O)c2ccccc2)s1`, for which the Potency in test [20] is 4.89 µM (active). The Potency entry in test [1], in test [2], in [3], in test [4], in test [5] and in test [6] was “inactive” each time. Besides, the Potency result in [7], in test [8], in [9], in [19], in test [10] and in test [11] was “inactive” throughout. Further, the Potency result in test [12], in [13], in test [14], in test [15], in [16] and in [17] was “inactive” each time. Also, in [18], the Potency result was “inactive”.

As for `CC[C@H]1NC(=O)c2cc(S(N)(=O)=O)c(Cl)cc2N1`, the Potency entry in test [1], in [2], in test [3], in test [4], in test [5] and in test [6] was “inactive” each time. Moreover, the Potency result in [7], in [8], in [9], in [19], in test [10] and in [11] was “inactive” throughout. The Potency result in test [12], in test [13], in test [14], in [15], in test [16] and in test [17] was “inactive” throughout. The Potency result in [18] is “inactive”.

As for `CCCCC[C@H](O)/C=C\[C@@H]1[C@H](O)CC(=O)[C@@H]1CCCCCCC(=O)O`, the Potency entry in [20], in [1], in [3], in test [4], in [5] and in test [6] was “inactive” throughout. For the same compound, the Potency result in test [8], in test [9], in test [19], in test [12], in test [13] and in test [17] was “inactive” throughout. For the same compound, the Potency result in test [18] was “inactive”. Also, the Potency in test [15] was 3.55 µM (active).
